# Screening data as filed in PubChem BioAssay.
# Most compounds without a hit are left out; they make up all but 6.2% or so of the library.
# ATXN2 expr inh = reduces ATXN2 reporter expression in HEK-293 cells | HEK-293 ATXN2-luciferase reporter, luminescence, 24 h | Potency, µM (highest dose often 57 µM), actives largely listed as inhibitors | 0.72% of 360,000 active | AID 1745845; also: nearly all actives have a fitted effect of over 55% in size
#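 qHTS (up to 57 uM final) was run with 24 h compound exposure of reporter cells at 37 °C. Each well was multiplexed: SteadyGlo luminescence measured ATXN2-luciferase expression after a fluorogenic Gly-Phe-AFC viability readout (25 uM final).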
# HT1080-NT tox = kills 2HG-producing HT-1080-NT fibrosarcoma cells | HT-1080-NT fibrosarcoma viability, CellTiter-Glo ATP luminescence, 48 h | Potency, µM (highest dose often 46.1 µM), most hits filed as cytotoxic | 1.6% of 360,000 active | AID 686970;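 also: NT is the 2HG producing partner of a matched IDH1 knockdown line; nearly all actives have a fitted effect of over 55% in size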
#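 750 cells/well, RPMI + 5% FBS; 2 h settle, compound pin-transfer, 48 h at 37 degrees C. CellTiter-Glo 10 min RT, luminescence. Normalized to DMSO and media-only wells.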
# HT1080 IDH1KD tx = kills HT-1080 cells with IDH1 knockdown; AID 686971; Potency, µM (top dose mostly 46.1 µM), hits mostly cytotoxic; 2% of 360,000 active; HT-1080 IDH1 knockdown viability, ATP luminescence, 48 h
#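 IDH1KD HT-1080 cells, 750/well, RPMI + 5% FBS; compound pinned after 2 h settling; 48 h, 37 °C; CellTiter-Glo luminescence; % activity normalised to DMSO and no-cell wells; curves fitted, classed by r2 and efficacy.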
# ATXN viability = cell viability loss in ATXN counter-screen | S2 cells (HEK-293 line with an ATXN2-luciferase reporter) viability, CellTiter-Fluor protease fluorescence, 24 h | Potency, µM (highest dose often 56.7 µM), hits mostly cytotoxic | 0.49% of 400,000 active | AID 651635; also: nearly all actives have a fitted effect of over 40% in size
# KB-3-1 tox = kills parental KB-3-1 adenocarcinoma cells | Potency, µM (series often up to 46.1 µM), usual class: cytotoxic | 1.4% of 400,000 active | KB-3-1 viability, CellTiter-Glo ATP luminescence, 72 h; also: nearly all actives have a fitted effect of over 60% in size
#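 Parental KB-3-1 viability, qHTS format: 72 h compound exposure, 37 °C; CellTiter-Glo; media-only wells and DMSO plates as controls; concentration-effect fits on corrected data.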
# KB-V1 MDR tox = KB-V1 MDR subline cytotoxicity; AID 1347076; 3.4% of 400,000 active; Potency, µM (highest dose often 46.1 µM), usual class: cytotoxic; KB-V1 MDR cells viability, CellTiter-Glo, 72 h; also: nearly all actives have a fitted effect of over 60% in size
#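 Potencies derive from concentration-effect curves fitted to normalized luminescence (CellTiter-Glo) of KB-V1 cells treated for 72 h at 37 degrees C in phenol-red-free DMEM containing 10% FBS.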
# Numbers stand for hits; – = inactive; ? = inconclusive; · = not tested or not shown; [ ] = another dose, or the depositor's remark. Calls follow the shape of the dose curve; as a rule, active = well fitted curve in the direction sought with a large enough effect; inconclusive = small, poorly fitted or top-dose-only effect, or another doubt; inactive = no such curve, though single readings can be large; an effect the other way counts as inactive or inconclusive.
SMILES,ATXN2 expr inh,HT1080-NT tox,HT1080 IDH1KD tx,ATXN viability,KB-3-1 tox,KB-V1 MDR tox
COc1ccc(C2NC(=S)NC(C)=C2C(=O)Nc2ccccn2)cc1OC (centres undefined),–,–,–,–,–,–
COc1ccc(-c2nnc(C3CCN(S(=O)(=O)c4cccc(Cl)c4)CC3)o2)cc1,17.8µM,·,·,11.2µM,?,–
Cc1ccc2nc(N3CCC(C(=O)N4CCN(c5cccc(C)c5C)CC4)CC3)[nH]c2c1,·,·,·,·,?,–
CC(C)(C)N(Cc1ccccc1)C(=O)COC(=O)c1ccccc1SCC(=O)N1CCCC1,–,–,–,–,–,21µM
Cc1ccc(C)c(NC(=O)Cn2ncc3c(C)n(Cc4ccc(F)cc4)c(C)c3c2=O)c1,·,·,·,·,–,–
COc1ccc(NC(=O)c2cccs2)cn1,–,?,–,–,–,?
Cc1cccc(-n2nnnc2SCC(=O)c2cc(C)n(Cc3ccco3)c2C)c1,–,–,?,–,–,18.4µM
CC(C)(C)c1ccc(Oc2ccc(NC(=O)c3ccco3)cn2)cc1,·,18µM,7.3µM,?,–,?
CC(=O)c1ccc2c(c1)CC1(C2)Cc2cc3c(cc2C1)C(=O)CC3 (centres undefined),–,?,?,?,3.7µM,2.6µM
CNC(C)[C@@H]1CC[C@@H](N)[C@@H](O[C@H]2[C@H](O)[C@@H](O[C@H]3OC[C@](C)(O)[C@H](NC)[C@H]3O)[C@H](N)C[C@@H]2N)O1 (some centres undefined),·,·,·,–,·,·
O=C(NCCc1nnc2n1CCN(Cc1ccc(F)cc1)CC2)c1ccco1,·,·,·,–,·,·
CN1[C@@H]2CC[C@H]1CC(NC(=O)n1c(=O)[nH]c3ccccc31)C2 (some centres undefined),–,·,·,?,·,·
CC(C)N=c1scc(-c2ccco2)n1/N=C/c1ccc(O)c(O)c1,–,–,–,32µM,–,?
O=C(/C=C/c1ccc2c(c1)OCO2)c1cccnc1,–,–,–,–,?,–
CCCN(Cc1nnc(-c2cccs2)o1)C(=O)CN1C(=O)NC2(CCCCC2)C1=O,–,–,–,–,–,–
Cc1ccc2c(=O)c(C(=O)c3ccc(F)cc3)cn(CC(=O)NCCc3ccccc3)c2n1,–,·,·,–,–,–
CS(=O)(=O)Nc1cccc(NC(=O)C2Cc3c(-c4ccccc4)ccnc3O2)c1 (centres undefined),–,2.31µM,?,–,16.4µM,–
Nc1cccc(Nc2nc(OC(C(F)(F)F)C(F)(F)F)nc(OC(C(F)(F)F)C(F)(F)F)n2)c1,–,?,?,–,18µM,23µM
CCCN(CCC)CCCNC(=O)c1cnn(-c2ccc(F)cc2)c1-n1cccc1,–,·,·,–,–,–
COc1ccc(C(=O)N2CCN(c3cccc(Cl)c3)CC2)cc1,–,–,–,?,–,21µM
CCC(C)(C(=O)NC1CCCCC1)N(Cc1ccco1)C(=O)c1ccc2c(c1)OCO2 (centres undefined),–,–,–,?,–,12µM
COc1ccc(CCNC(=O)c2cc(-c3ccccc3)nc3ccccc23)cc1OC,–,·,·,?,–,23µM
Cc1ccc(-c2cc(C(=O)Nc3nccs3)c3ccccc3n2)o1,–,–,–,–,–,7.31µM
Cc1ccc2cccnc2c1NC(=S)NC(=O)c1ccccc1,–,11µM,?,–,–,15µM
CCn1nc(C)c(Br)c1C(=O)Sc1ccccc1Cl,–,16µM,?,–,–,–
SMILES,ATXN2 expr inh,HT1080-NT tox,HT1080 IDH1KD tx,ATXN viability,KB-3-1 tox,KB-V1 MDR tox
COc1cccc(-c2nc(C(=O)NCCCN3CCOCC3)cc3c2[nH]c2ccccc23)c1,?,–,–,?,–,18µM
COc1cccc(CNc2ncc(C(=O)Nc3cc(OC)c(OC)c(OC)c3)c(C)n2)c1,–,?,?,–,8.2µM,–
O=C(Cc1cccc(F)c1)NO,·,–,–,·,·,·
Cc1noc(C)c1CSCC(=O)N(C)CC(=O)Nc1ccc(Cl)c(C(F)(F)F)c1,–,–,–,–,–,–
Cc1ccc(-c2c3c(=O)n(C)c(=O)n(C)c3c3n2-c2ccccc2NC3c2ccc(C)cc2O)cc1 (centres undefined),?,·,·,?,?,–
CCCS(=O)(=O)c1ncc(Cl)c(C(=O)Nc2sc3c(c2C(=O)NCC)CCCC3)n1,·,·,·,·,?,–
O=C1c2cccc3cccc(c23)C(=O)N1Cc1cccnc1,–,–,–,–,–,–
Cc1ccc(C(=O)N/C(=C\c2cccs2)C(=O)NC2CCCCC2)cc1,–,–,–,–,–,18µM
Cc1cccc(NC(=O)c2ccc(Cn3cc(C(F)(F)F)ccc3=O)cc2)c1,–,–,–,–,–,16µM
CN(CC1CCCO1)S(=O)(=O)c1ccc(C(=O)Nc2nccs2)cc1 (centres undefined),·,–,–,–,–,18.4µM
C=CCC[C@@H](Cc1ccc(F)cc1)C(=O)OC[C@H](Cc1c[nH]c2ccccc12)NC(=O)[C@@H](CC=C)CC(=O)N[C@H](CO)Cc1ccccc1,–,–,–,?,–,?
Cn1cc(-c2cc3n(n2)CCC(=O)N3CCCC(=O)Nc2ccccc2F)c2ccccc21,–,·,·,–,–,–
COc1ccccc1C1CN(Cc2cccc3c2OCO3)Cc2ccccc2O1 (centres undefined),·,·,·,–,·,·
CCOC(=O)C1CCCN(c2ncnc3c2cnn3-c2ccc(OC)cc2)C1 (centres undefined),–,–,–,–,–,?
NC[C@@H]1O[C@@H](O[C@H]2[C@@H](O)[C@H](O[C@@H]3[C@@H](O)[C@@H](N)C[C@H](N)[C@H]3O[C@H]3O[C@H](CN)[C@@H](O)[C@@H](O)[C@H]3N)O[C@H]2CO)[C@H](N)[C@@H](O)[C@@H]1O,–,·,·,–,·,·
CC(=O)NCCC(=O)Nc1nc(-c2cccs2)c(-c2cccs2)s1,–,–,–,–,–,–
Cc1ccc2c(c1)C=CC(C#N)N2C(=O)c1ccccc1 (centres undefined),–[11.3 µM],1.6µM,1.5µM,–,4.6µM,9.2µM
COc1ccc(C(=O)CC2(O)C(=O)N(Cc3ccccc3Cl)c3ccccc32)cc1 (centres undefined),?,·,·,?,?,18µM
CCC(=O)Nc1sc2c(c1C#N)CC(C)(C)NC2(C)C,–,–,–,–,–,–
CC(=O)C1=C(O)C(=O)N(c2ccc(Br)cn2)C1c1ccc(Br)cc1 (centres undefined),·,?,?,–,3.7µM,?
Cc1cc(S(=O)(=O)N2CCN=C2c2ccccc2)ccc1F,–,–,–,–,–,?
